{
  "source": "ChEMBL document CHEMBL3988442",
  "about": "“University of Dundee, Small-Polar-MMV Screening Library” (2021)",
  "data": [
    {"target": "Shiga toxin 2 (Escherichia coli O157:H7) (UniProt P09385+P09386)", "assay": "E. coli 0.157:H7 Shiga Toxin SOP - stx2 screening assay", "format": "functional", "design": "scale not given: direction of the effect not stated beside the values", "settings": "30 µM", "units": {"Percent Effect": "%"}, "values": [
      {"smiles": "CNC(=O)[C@@]12CCC3(CCN(C(C)=O)CC3)[C@@H]1CN(S(C)(=O)=O)C2", "Percent Effect": -15.9},
      {"smiles": "COCCOc1cccc(C(=O)N2CCCC(n3ccnc3C)C2)c1", "note": "(stereo not given)", "Percent Effect": -16},
      {"smiles": "CC(C)Cc1noc(CN2CCOCC2)n1", "Percent Effect": 29.5},
      {"smiles": "c1ccc(OCC2CC3(CCN(Cc4ccncc4)CC3)CO2)nc1", "note": "(stereo not given)", "Percent Effect": -30.5},
      {"smiles": "Cc1ncnc2c1CCN(Cc1ccc3c(c1)OCO3)CC2", "Percent Effect": -19.3},
      {"smiles": "COc1ccc(-c2nc(CN3CC(n4cc(C)cn4)C3)no2)cc1", "Percent Effect": -20.1},
      {"smiles": "O=C(NCCNc1ncccn1)N(Cc1ccc(F)cc1F)C1CC1", "Percent Effect": 12.1},
      {"smiles": "O=C(CN1CCOC(Cn2cccn2)C1)NCc1cccs1", "note": "(stereo not given)", "Percent Effect": -9.71},
      {"smiles": "CN1CCN(c2nc(O)c3c(-c4ccccn4)ccnc3n2)CC1", "Percent Effect": 7.03},
      {"smiles": "COc1ccc(OCCN(C)C(=O)NC(C)c2nncn2C)cc1", "note": "(stereo not given)", "Percent Effect": -14.8},
      {"smiles": "O=C(NCC1CC1)[C@H]1C[C@H]2OCC[C@H]2N(Cc2ccsc2)C1", "Percent Effect": 13.4},
      {"smiles": "Cc1nc(COCc2cnc3n2CCN(C2CCC2)C3C)cs1", "note": "(stereo not given)", "Percent Effect": -5.21},
      {"smiles": "Cc1ccc(NC2CCN(C(=O)c3cc(C(N)=O)cs3)CC2)nn1", "Percent Effect": 3.48},
      {"smiles": "CN(C)C(=O)N[C@@H]1CN(Cc2ccc3c(c2)OCO3)[C@@H]2CCCO[C@@H]21", "Percent Effect": -7.65},
      {"smiles": "Cc1cccc(CN2CCC3(CCN(Cc4ccccn4)C3)C2=O)c1", "note": "(stereo not given)", "Percent Effect": -19.6},
      {"smiles": "Cc1cc(N(C)Cc2cc(C)on2)n2nc(C)c(C)c2n1", "Percent Effect": -20},
      {"smiles": "Cc1noc(C)c1C(=O)NCC(O)c1ccc(F)cc1F", "note": "(stereo not given)", "Percent Effect": 20.4},
      {"smiles": "N#Cc1cccc(S(=O)(=O)NC(=O)COC2CCCC2)c1", "Percent Effect": -31},
      {"smiles": "CCc1nc(CN2CCCC(NCc3cnn(C(C)(C)C)c3)C2)no1", "note": "(stereo not given)", "Percent Effect": 2.93},
      {"smiles": "CC(C)c1nn(C)c(Cl)c1CNCC(O)c1cccc(F)c1", "note": "(stereo not given)", "Percent Effect": 10.3},
      {"smiles": "O=C(CCCc1cn[nH]c1)N1C[C@@H](CN2CCOCC2)[C@@H](CO)C1", "Percent Effect": -29.7},
      {"smiles": "CCCc1cc(C(=O)N2CCCC(n3ccnc3C)C2)[nH]n1", "note": "(stereo not given)", "Percent Effect": -5.55},
      {"smiles": "Cc1ccc(C(=O)N2CCCC2c2nnc3n2CCCCC3)o1", "note": "(stereo not given)", "Percent Effect": -7.29},
      {"smiles": "Cc1ccc([C@@H]2CN(S(=O)(=O)N(C)C)C[C@H]2N(C)C)cc1", "Percent Effect": 5.3},
      {"smiles": "CC(c1cccnc1)N(C)Cc1csc(-c2ccccn2)n1", "note": "(stereo not given)", "Percent Effect": -14.1},
      {"smiles": "COCCC1(CO)CCCN(Cc2ccc(F)c(C)c2)C1", "note": "(stereo not given)", "Percent Effect": 15.6},
      {"smiles": "O=C(NCCOc1ccc2c(c1)OCO2)N1CCC1", "Percent Effect": -21.5},
      {"smiles": "CN(C)c1cc(CNC(=O)c2ccc(F)cc2F)ccn1", "Percent Effect": -51.7},
      {"smiles": "CCCNC(=O)c1ccc(NC(=O)c2cccc(OCC)c2)cc1", "Percent Effect": -85.2},
      {"smiles": "Cc1noc2ncc(C(=O)N3CCCC3c3ccncc3)cc12", "note": "(stereo not given)", "Percent Effect": -37.9},
      {"smiles": "N#Cc1ccccc1OCCN1CCC(N2CCNC2=O)CC1", "Percent Effect": -50.9},
      {"smiles": "Cn1cc(-c2nc(CNCCn3cccn3)cs2)cn1", "Percent Effect": -121},
      {"smiles": "Cc1nc(N2CCCC2)nc2c1CCN(C(=O)C1CCCC1)CC2", "Percent Effect": -9.64},
      {"smiles": "O=C(C[C@@H]1COC[C@H]2CN(Cc3ccncc3)C[C@@H]12)N1CCOCC1", "Percent Effect": -32},
      {"smiles": "CNC(=O)[C@H]1C[C@@H]2CN(C(=O)c3cscn3)C[C@@H]2N1S(C)(=O)=O", "Percent Effect": -4.53},
      {"smiles": "CN(C)C(=O)N1C[C@H]2CN(Cc3cccc(F)c3)C(=O)[C@H]2C1", "Percent Effect": -2.65},
      {"smiles": "CC(C#N)CSc1ccccc1NCC(=O)NCc1ccccc1", "note": "(stereo not given)", "Percent Effect": 21.2},
      {"smiles": "O=C(NCCNc1ncccn1)N1CCN(Cc2cccnc2)CC1", "Percent Effect": -6.42},
      {"smiles": "CC(C)n1ccnc1CN1CCCN(C(=O)COC2CCCC2)CC1", "Percent Effect": -3.07},
      {"smiles": "COc1cccc(C)c1C(=O)N1C[C@@H](CN(C)C)[C@@H](CO)C1", "Percent Effect": -14.7}
    ]}
  ]
}
